# Inconclusive results are not listed. Active and inactive are the calls of the source. The call rests on the fitted dose curve; in most records, active means well fitted cell-killing curve with a large enough effect; inconclusive means small, poorly fitted or top-dose-only effect, or effect the other way; inactive means flat fitted curve, though single readings scatter.
# Assay: Cell Viability - HUV-EC-C (AID 542); further: nearly all actives have a fitted effect of over 35% in size
# Conditions: HUV-EC-C endothelial cell viability, qHTS; series mostly up to 92.2 µM; activity change, negative = cytotoxicity: at the top concentration
# From the text: NIH Chemical Genomics Center [NCGC]
# NIH Molecular Libraries Screening Centers Network [MLSCN]
# National Institutes of Environmental Health Sciences [NIEHS]
# National Toxicology Program [NTP]
# We have developed a 1536-well cell-based assay for quantitative high throughput screening (qHTS) against a number of cell lines to determine in vitro cytotoxicity of small molecules. This particular assay uses the HUV-EC-C cell line which is derived from normal human vascular endothelial cells.
# NCGC Assay Protocol Summary:
# The CellTiter-Glo luminescent cell viability assay (Promega) is a homogeneous method to measure the number of viable cells in culture. The end point readout of this assay is based on quantitation of intracellular ATP, an indicator of metabolic activity, using the luciferase reaction. Luciferase catalyzes the oxidation of beetle Luciferin to oxyluciferin and light in the presence of ATP. The luminescent signal is proportional to amount of ATP present.
# Using the CellTiter-Glo luminescent cell viability assay, the amount of cellular ATP was measured in the HUV-EC-C cell line with complete culture medium following compound treatment for 40 hours. The assay was performed in opaque white Kalypsys 1536-well plates. In the screen, tamoxifen and doxorubicin were used as positive controls. Library compounds were measured for their ability to cause acute toxicity in the cell line, as reflected by a decrease in intracellular ATP levels, in a concentration-dependent manner. […] AC50 values were determined from concentration-response data modeled with the standard Hill equation.
# qHTS protocol for CellTiter Glo HUV-EC-C cellular assay
# [Step] [Parameter] [Value] [Description]
# 1. Reagent; 5 uL; 1000 HUV-EC-C cells/well
# 2. Time; 5 hr; 37 °C incubation
# 4. Controls; 23 nL; Tamoxifen 0.34 uM to 100 uM & Doxorubicin 0.02 nM to 100 uM
# 5. Time; 40 hr; 37 °C incubation
# 6. Reagent; 5 uL; CellTiter Glo reagent
# 7. Time; 20 min; Room Temperature
# 8. Detection; Luminescence; Viewlux plate reader
# Keywords: cell viability, cytotoxicity, HUV-EC-C cell line, luminescence, NTPHTS, NTPHTS_NCGC, NIEHS, EPA, DSSTox, MLSMR, MLSCN, NIH Roadmap, qHTS, NCGC
# On the % scale 0 is the no-effect control and ±100 the full control effect; potency means the concentration at half of the fitted maximal effect.
SMILES,"activity change, negative = cytotoxicity",Potency
C/C=C/C=O,3.28% (inactive),–
ClC(Cl)c1ccccc1,10.4% (inactive),–
O=Cc1ccc(Cl)cc1Cl,1.12% (inactive),–
CCCC[N+](=O)[O-],-6.13% (inactive),–
CCCCCCCCCCCOC(=O)c1ccccc1C(=O)OCCCCCCCCCCC,-0.927% (inactive),–
CN(C)c1ccc(N(C)C)cc1,0.116% (inactive),–
O=NN1CCCCC1,5.54% (inactive),–
Nc1ccc(Cl)c(Cl)c1,12.5% (inactive),–
CC(C)(C)C(O)(CCc1ccc(Cl)cc1)Cn1cncn1 (stereo not given),-8.18% (inactive),–
ClP(Cl)(Cl)(Cl)Cl,-0.101% (inactive),–
CN(C)C(=O)Nc1ccc(Cl)cc1,5.91% (inactive),–
O=[N+]([O-])c1cc(Cl)c(Cl)c(Cl)c1,-3.15% (inactive),–
Nc1ccc(-c2ccc(N)cc2)cc1,3.8% (inactive),–
O=[N+]([O-])c1ccccc1O,-4.53% (inactive),–
Cc1cc(-c2ccc(N)c(C)c2)ccc1N,-17.2% (inactive),–
Oc1cc(Cl)ccc1Cl,-7.93% (inactive),–
Nc1ccc(Oc2ccc(N)cc2)cc1,-11.6% (inactive),–
CCOC(=O)CC(SP(=O)(OC)OC)C(=O)OCC (stereo not given),16.2% (inactive),–
Cc1ccc([N+](=O)[O-])cc1,7.66% (inactive),–
Brc1ccc(Oc2ccc(Br)cc2Br)c(Br)c1,13.9% (inactive),–

SMILES,"activity change, negative = cytotoxicity",Potency
Nc1c(Br)cc([N+](=O)[O-])cc1[N+](=O)[O-],-6.26% (inactive),–
O=C(O)C(Cl)Br (stereo not given),-2.91% (inactive),–
ClC=CCl,-3.89% (inactive),–
COc1cc(-c2ccc(N)c(OC)c2)ccc1N,-9.72% (inactive),–
ClC(Br)Br,0.125% (inactive),–
O=[N+]([O-])c1ccc2c3c(cccc13)CC2,-9.11% (inactive),–
CCCCC#N,-4.18% (inactive),–
O=[N+]([O-])c1ccccc1CCl,-11.4% (inactive),–
Oc1cccc(Cl)c1Cl,-6.15% (inactive),–
Cc1cccc(N)c1C,-8.65% (inactive),–
CCSC(=O)N1CCCCCC1,-0.0137% (inactive),–
ClCC(Cl)CCl,-1.67% (inactive),–
Cc1cc(-c2cc(C)c(N)c(C)c2)cc(C)c1N,-20.9% (inactive),–
Clc1cccc(Cl)c1Cl,-3.13% (inactive),–
CN(C)c1ccc(N)cc1,–,31.6 µM (active)
ClCCBr,-24.1% (inactive),–
NNC(N)=S,-0.846% (inactive),–
Cc1ccc2c(C)cccc2c1,-16.9% (inactive),–
CC(=O)[O-].CC(=O)[O-].CC(=O)[O-].[Cr+3],8.83% (inactive),–
C=C(Cl)CSC(=S)N(CC)CC,-2.4% (inactive),–
